From PubChem
This is a sample that favours compounds with a hit; in the whole collection about 2.6% have one here.
TWEAK-Fn14 inh – blocks TWEAK-Fn14 interaction in a reporter cell assay | 2% of 360,000 active | TWEAK-stimulated Fn14 reporter cells, luciferase luminescence, 8 h | inhibition, % at 10 µM | AID 1159606; in the data active means inhibition above about 50%
EWS-Fli inh – blocks EWS/Fli oncoprotein-driven transcription; A673 NR0B1-luciferase reporter, viability-normalised; 0.67% of 350,000 active; inhibition, % at 12.6 µM;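 active means mean inhibition of at least 50% after viability correction, with every replicate also passing that limit; inconclusive means mean reaches 50% but only one of two replicates passes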;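 further: firefly luciferase signal divided by Alamar Blue viability fluorescence both relative to DMSO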
LGR2 antag – inhibitors of bursicon-induced Drosophila LGR2 receptor cAMP signaling | AID 720647 | inhibition, % at 9.99 µM | 0.35% of 380,000 active | HEK293 LGR2, CRE-luciferase, bursicon-stimulated, 4 h;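 active means drop in luminescence signal, shown as inhibition above about 50% in the replicate tests, limit read from the data, passing the limit was not always enough; inconclusive means probably only some replicates passing the limit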;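 further: agonist challenge used bursicon conditioned medium at about half maximal strength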
TROY NFkB inh – blocks TROY-dependent signaling in reporter cells. Q293 LMP1-TROYcd NF-kB luciferase reporter, 4 h. AID 1347056. 0.98% of 360,000 active. inhibition, % at 10 µM;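 active means compounds whose plate-normalised and pattern-corrected inhibition of the luciferase reporter signal at the single screening dose is 50% or more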
LMP1 NFkB inh – reduces LMP1-driven NF-kappaB luciferase signal; LMP1-induced NF-kappaB luciferase reporter cells, luminescence; 0.69% of 350,000 active; inhibition, % at 12.5 µM; AID 504558; in the data active means inhibition above about 41%; inconclusive means no clear call, values can overlap the other calls
Large screens that a line does not name were inactive.

COc1ccc(-c2cn3ccccc3n2)cc1OC	none (no result: EWS-Fli inh, LGR2 antag)
COc1cc(CN2CCc3ccccc3C2)ccc1O	TWEAK-Fn14 inh 91
O=C(NCc1cccnc1)/C(=C\c1ccc(-c2ccc(Br)cc2)o1)S(=O)(=O)c1ccccc1	TWEAK-Fn14 inh 100, EWS-Fli inh 59, LGR2 antag 102, TROY NFkB inh 83, LMP1 NFkB inh 63
Cc1ccc(CNC(=O)C2CCN(S(=O)(=O)c3c(C)noc3/C=C/c3ccco3)CC2)cc1	LMP1 NFkB inh 83
Fc1ccc(CNc2ncccn2)cc1	none
COc1ccc(N/N=C(\C#N)C(=N)SCc2ccccc2)cc1	TWEAK-Fn14 inh 77, LGR2 antag 67, TROY NFkB inh 52
CC(=O)C1=C(c2ccc(Br)cc2)C(=O)c2ccccc2C1=O	TWEAK-Fn14 inh 102.7, LGR2 antag 99.1, TROY NFkB inh 56.5, LMP1 NFkB inh 92.0 (no result: EWS-Fli inh)
COc1cccc(N=Nc2ccc3ccccc3c2O)c1	TWEAK-Fn14 inh 75, TROY NFkB inh 58
COc1ccc(-c2nc3ccccn3c2NCc2ccc3c(c2)OCO3)cc1	none (no result: EWS-Fli inh, LGR2 antag)
Cc1ccc(NC(=O)c2ccccc2NS(=O)(=O)c2ccc(Cl)s2)cc1S(=O)(=O)N1CCOCC1	TWEAK-Fn14 inh 78, LGR2 antag inconclusive, TROY NFkB inh 52
COc1ccc(-c2cc3ccc(F)cc3cn2)cc1	TWEAK-Fn14 inh 50, LGR2 antag 63
COc1ccc(NC(=O)c2cccc(Oc3ccc([N+](=O)[O-])cc3Cl)c2)cc1	TWEAK-Fn14 inh 58.9
C[C@@H]1CN([C@H](C)CO)S(=O)(=O)c2ccc(C3=CCCC3)cc2O[C@@H]1CN(C)C(=O)C1CCCCC1	none (no result: TWEAK-Fn14 inh, TROY NFkB inh, LMP1 NFkB inh)
O=C(NCCCN1CCCCC1)c1ccc2c(c1)NC(=O)c1ccccc1S2	LMP1 NFkB inh 57
N/C(=N\OC(=O)c1ccc2c(c1)OCO2)c1cccc([N+](=O)[O-])c1	none
Cn1c(C=O)c(-c2ccc3cc[nH]c3c2)c2ccccc21	TWEAK-Fn14 inh 66
CCCCN(CCCC)S(=O)(=O)c1ccc(NC(=O)Cc2cccs2)cc1	TROY NFkB inh 51 (no result: LGR2 antag)
CCOC(=O)/C(C#N)=C/c1cc(C)n(-c2ccc(C)cc2)c1C	TROY NFkB inh 50 (no result: EWS-Fli inh)
Nc1c(C(=O)OCC2CCCO2)c2nc3ccccc3nc2n1C1CCCC1 (configuration not stated)	TROY NFkB inh 60.3 (no result: EWS-Fli inh, LGR2 antag)
COc1ccc(/C=C2\SC(=O)N(CCC(=O)Nc3ccccc3)C2=O)cc1OC	none (no result: EWS-Fli inh)
CC(=O)Oc1ccc(/C=C2/CCc3ccccc3C2=O)cc1	TWEAK-Fn14 inh 88, EWS-Fli inh 74, LGR2 antag 55, TROY NFkB inh 61
COC(=O)c1cccc(NC(=O)Nc2ccc(Cl)cc2)c1	EWS-Fli inh 75
Cn1cnnc1Sc1cc(N2CCN(S(=O)(=O)c3ccccc3)CC2)ccc1[N+](=O)[O-]	none (no result: LGR2 antag)
Cc1ccc(Cl)cc1NC(=S)N/N=C/c1cccc2ccccc12	EWS-Fli inh 53
COc1c(Cl)cnn(-c2ccc(C)cc2)c1=O	none
CCN(CC)C(=O)c1cccc(-c2csc(C(O)c3cccc(Cl)c3)n2)c1 (configuration not stated)	TWEAK-Fn14 inh 61 (no result: LMP1 NFkB inh)
CCc1cnc(N2[C@@H](C#N)[C@H](c3ccc(C#Cc4ccccc4F)cc3)[C@@H]2CO)s1	none (no result: TWEAK-Fn14 inh, TROY NFkB inh, LMP1 NFkB inh)
COCCn1c(Cc2ccccc2)nnc1SCC(=O)Nc1oc(C)c2c(C)n[nH]c(=O)c12	TROY NFkB inh 57
O=C(O)c1cccc(NC(=S)N/N=C/c2ccccn2)c1	LGR2 antag 72
O=C(Cc1ccncc1)NCC[C@H]1CC[C@@H](NC(=O)C2CCCCC2)[C@H](CO)O1	none (no result: TWEAK-Fn14 inh, TROY NFkB inh, LMP1 NFkB inh)
CC(C)[C@H](CO)Nc1nc(NCc2ccc(S(N)(=O)=O)cc2)c2ncn(C(C)C)c2n1	LGR2 antag 52.5
COc1ccc(NC(=O)N2C[C@@H]3[C@H](c4ccccc42)[C@@H](CO)N3C(=O)C2CC2)cc1	none (no result: TWEAK-Fn14 inh, TROY NFkB inh, LMP1 NFkB inh)
O=C(Oc1c(CN2CCOCC2)cc(Cl)c2cccnc12)c1ccccc1Cl	LMP1 NFkB inh 71
O=C(O)c1ccc2c(c1Nc1ccccc1)C(=O)c1ccccc1C2=O	LMP1 NFkB inh 42.5
CC(C)NC(=O)CC(c1ccccc1)c1cc(Br)ccc1O (configuration not stated)	none
CC(C)(C)c1ccc(/C=N/N2C(=O)CSC2=S)cc1	TWEAK-Fn14 inh 68.5
COc1ccc(C2c3sc(=O)[nH]c3SC3C4CCC(C4)C23)cc1 (configuration not stated)	TWEAK-Fn14 inh 64 (no result: EWS-Fli inh, LGR2 antag, TROY NFkB inh)
O=C(O)c1cc(-c2ccc3c(c2)OCO3)nc2ccc(Cl)cc12	none (no result: EWS-Fli inh)
Cc1cc(C)c2[nH]c(O)c(N=NC(=S)NCC3CCCO3)c2c1 (configuration not stated)	none (no result: EWS-Fli inh)
O=C(NCc1cccnc1)/C(=C/c1ccc(-c2ccc(Cl)cc2)o1)S(=O)(=O)c1ccccc1	TWEAK-Fn14 inh 100, EWS-Fli inh 69, LGR2 antag 99, TROY NFkB inh 76
CCC(=O)N1[C@H](CO)[C@H](c2ccccc2)C12CN(C(=O)Nc1cccc(OC)c1)C2	none (no result: TWEAK-Fn14 inh, TROY NFkB inh, LMP1 NFkB inh)
Cn1c(-c2ccccc2)cnc1SCC(=O)N1CCCCC1	TWEAK-Fn14 inh 93, TROY NFkB inh 61, LMP1 NFkB inh 66 (no result: EWS-Fli inh, LGR2 antag)
Cc1ccc(-n2nc3cc(C)c(NC(=S)NC(=O)/C=C/c4ccco4)cc3n2)cc1	TROY NFkB inh 69 (no result: EWS-Fli inh)
CC(=O)N1CCc2cc(Br)cc(S(=O)(=O)NCCCN(C)Cc3ccccc3)c21	TWEAK-Fn14 inh 98
O=C(Nc1cccc(Cl)c1)Nc1nccs1	none (no result: EWS-Fli inh, LGR2 antag)
COCC(=O)N(C)C[C@H]1Oc2ncc(-c3cccc(OC)c3)cc2C(=O)N([C@@H](C)CO)C[C@@H]1C	none (no result: TWEAK-Fn14 inh, TROY NFkB inh, LMP1 NFkB inh)
CC1(C)CC[C@]2(C(=O)O)CC[C@]3(C)C(=CCC4[C@]56CC[C@@](O)(OC5)C(C)(C)C6CC[C@]43C)C2C1 (some centres not stated)	TROY NFkB inh 65 (no result: LGR2 antag, LMP1 NFkB inh)
C[C@H](CO)N1C[C@H](C)[C@@H](CN(C)C(=O)c2cccnc2)Oc2ncc(C#CCN(C)C)cc2C1=O	none (no result: TWEAK-Fn14 inh, TROY NFkB inh, LMP1 NFkB inh)
CCN(CC)Cc1c(O)ccc2c([N+](=O)[O-])c(C)n(-c3ccc(OC)cc3)c12	TWEAK-Fn14 inh 74.1 (no result: EWS-Fli inh, LGR2 antag)
C/C=C/c1ccc2c(c1)O[C@@H](CN(C)Cc1cccc(F)c1)[C@H](C)CN([C@@H](C)CO)S2(=O)=O	none (no result: TWEAK-Fn14 inh, TROY NFkB inh, LMP1 NFkB inh)
C=C1C(=O)C2=CC1CCC(=O)C1(C)CCC(OC(C)=O)C(C)(C)C1CC2O (configuration not stated)	TWEAK-Fn14 inh 101, EWS-Fli inh 57, LGR2 antag 103, LMP1 NFkB inh inconclusive
CC(=O)Nc1ccc(NC(=O)c2ccc(N(Cc3ccccc3C)S(C)(=O)=O)cc2)cc1	TWEAK-Fn14 inh 86
O=C(Nc1ccccc1)Nc1cc(OCC(F)(F)F)cc(OCC(F)(F)F)c1	TWEAK-Fn14 inh 59
COc1ccc(NC(=O)N(C)C[C@H]2Oc3ccc(NS(=O)(=O)c4ccc(Cl)cc4)cc3C(=O)N([C@H](C)CO)C[C@@H]2C)cc1	none (no result: TWEAK-Fn14 inh, TROY NFkB inh, LMP1 NFkB inh)
COc1ccccc1NC(=O)C(=O)N/N=C(\C)CC(=O)Nc1ccccc1C(F)(F)F	LMP1 NFkB inh 47
COc1cccc(OCc2ccc(C(=O)NCC3CCCO3)cc2)c1 (configuration not stated)	TWEAK-Fn14 inh 62.8, TROY NFkB inh 52.5 (no result: EWS-Fli inh)
